Data from PubChem BioAssay (NCATS).
Records with an inconclusive call do not appear. Where a call stands in place of a potency, no number is given. Activity calls are given as the source filed them. The call rests on the fitted dose curve; in most records, active means well fitted curve in the direction sought with a large enough effect; inconclusive means small, poorly fitted or top-dose-only effect, or another doubt; inactive means no such curve, though single readings can be large; an effect the other way counts as inactive or inconclusive.

Key:
[1] = test system: Zika virus NS2B-NS3 protease (unlinked complex); test: Primary screen GU Rhodamine qHTS for Zika virus inhibitors: Unlinked NS2B-NS3 protease assay (AID 1347159); further: nearly all actives have a fitted effect of over 60% in size; further: potency means the concentration at half of the fitted maximal effect
Method in brief: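 Percent inhibition came from the 15-min rise in Rhodamine110 fluorescence (1.5 microM substrate, ~15% conversion), normalized to no-inhibitor and no-enzyme wells and Hill-fitted. Unlinked protease, 25 nM, pH 8.0 Tris buffer; compounds up to 114 microM, 15-min preincubation.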

[2] = test system: Zika virus NS2B-NS3 protease (linked construct); test: Primary screen NINDS Rhodamine qHTS for Zika virus inhibitors (AID 1347160); further: nearly all actives have a fitted effect of over 55% in size; further: potency means the concentration at half of the fitted maximal effect
Method in brief: (§1)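 Rhodamine110-peptide cleavage (1.5 µM substrate) by 25 nM linked NS2B-NS3 enzyme at pH 8.0 (Tris, Tween 20), after 15 min RT preincubation with compounds; 15-min fluorescence change normalized to controls and Hill-fitted.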

[3] = target: Lysine-specific demethylase 5B (Homo sapiens) (UniProt Q9UGL1); test: Optimization screen for KDM5B Histone Demethylases FDH coupled qHTS against the LOPAC library (AID 1347166)
Sequence of Lysine-specific demethylase 5B (Homo sapiens) (Q9UGL1 whole entry, looked up): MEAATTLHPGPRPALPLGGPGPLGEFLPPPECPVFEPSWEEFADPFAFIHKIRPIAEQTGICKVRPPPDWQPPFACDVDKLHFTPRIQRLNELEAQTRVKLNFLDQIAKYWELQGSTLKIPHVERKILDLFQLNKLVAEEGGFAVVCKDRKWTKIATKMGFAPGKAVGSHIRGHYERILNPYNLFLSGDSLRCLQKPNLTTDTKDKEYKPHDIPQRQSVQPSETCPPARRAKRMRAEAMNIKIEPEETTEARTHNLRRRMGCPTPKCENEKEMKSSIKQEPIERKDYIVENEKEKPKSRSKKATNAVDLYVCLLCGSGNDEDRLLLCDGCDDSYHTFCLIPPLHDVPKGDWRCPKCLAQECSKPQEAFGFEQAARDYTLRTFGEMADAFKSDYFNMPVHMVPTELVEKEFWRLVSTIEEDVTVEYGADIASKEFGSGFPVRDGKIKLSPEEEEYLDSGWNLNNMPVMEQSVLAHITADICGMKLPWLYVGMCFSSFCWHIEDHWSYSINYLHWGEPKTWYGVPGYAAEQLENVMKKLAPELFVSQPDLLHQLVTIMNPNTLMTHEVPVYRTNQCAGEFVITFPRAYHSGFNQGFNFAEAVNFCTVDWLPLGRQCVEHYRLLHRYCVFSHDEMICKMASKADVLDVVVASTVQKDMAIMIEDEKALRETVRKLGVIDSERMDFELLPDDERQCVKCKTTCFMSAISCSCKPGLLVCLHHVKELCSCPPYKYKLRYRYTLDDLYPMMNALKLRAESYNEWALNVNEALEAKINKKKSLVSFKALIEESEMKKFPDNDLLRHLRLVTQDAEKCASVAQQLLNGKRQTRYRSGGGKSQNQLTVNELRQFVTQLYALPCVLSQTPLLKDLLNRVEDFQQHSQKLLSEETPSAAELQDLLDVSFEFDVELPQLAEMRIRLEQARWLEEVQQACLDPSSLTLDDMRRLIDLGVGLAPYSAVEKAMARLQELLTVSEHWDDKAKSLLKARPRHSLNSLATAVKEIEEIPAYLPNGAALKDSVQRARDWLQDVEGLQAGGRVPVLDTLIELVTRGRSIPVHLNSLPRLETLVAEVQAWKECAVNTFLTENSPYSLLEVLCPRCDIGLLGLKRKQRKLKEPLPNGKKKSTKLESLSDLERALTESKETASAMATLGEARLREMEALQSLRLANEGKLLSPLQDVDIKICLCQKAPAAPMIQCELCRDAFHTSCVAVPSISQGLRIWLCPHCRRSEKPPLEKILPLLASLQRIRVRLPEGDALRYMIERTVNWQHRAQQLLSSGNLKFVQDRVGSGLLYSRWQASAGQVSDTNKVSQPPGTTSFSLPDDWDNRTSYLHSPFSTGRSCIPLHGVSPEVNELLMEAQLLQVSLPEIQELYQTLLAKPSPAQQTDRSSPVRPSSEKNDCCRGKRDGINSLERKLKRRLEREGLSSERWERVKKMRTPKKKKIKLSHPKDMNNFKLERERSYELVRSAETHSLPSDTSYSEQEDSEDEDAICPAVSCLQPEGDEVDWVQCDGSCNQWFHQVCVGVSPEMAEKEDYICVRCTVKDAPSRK
Method in brief: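 KDM5BDeltaAP (200nM final) in 50mM HEPES pH 7.5, 0.01% Tween-20 was preincubated with compound for 10 min at room temperature. A substrate mix of 12.5uM H3K4Me3, 25uM a-ketoglutarate, ascorbate, Fe2+, NAD+ and formaldehyde dehydrogenase was then added. NADH fluorescence (340/450 nm) was read initially and after 30 min.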

[4] = Confirmatory screen NINDS Rhodamine qHTS for Zika virus inhibitors (AID 1347161); further: nearly all actives have a fitted effect of over 60% in size; further: potency means the concentration at half of the fitted maximal effect
Method in brief: as §1

[5] = Vero cells viability qHTS for Zika virus inhibitors (AID 1347167)
Method in brief: (§2)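 Luminescent ATP readout (CellTiter Glo) after 30 min at 37 degrees C gives viability; cells in DMEM + 4% FBS were treated 24 to 48 hours with compound, following overnight attachment.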

[6] = HepG2 cells viability qHTS for Zika virus inhibitors (AID 1347168)
Method in brief: as §2

[7] = Tertiary RLuc qRT-PCR qHTS assay for Zika virus inhibitors (AID 1347169); further: top concentration of the series differs between compounds; nearly all actives have a fitted effect of over 55% in size
Method in brief: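 Vero, 1,000 cells/well, o/n 37 C; cpd pinned in DMSO; ZIKV-RLuc Cambodian, MOI 1-2, 48-72 h 37 C; live-cell RLuc substrate, lum read at 1-1.5 h.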

[8] = test system: Zika virus NS2B-NS3 protease (linked); test: 384 well plate NINDS AMC confirmatory qHTS for Zika virus inhibitors (AID 1347163); details: Recombinant NS2B-NS3 protease, Ac-VKTGKR-AMC fluorescence; further: potency means the concentration at half of the fitted maximal effect; nearly all actives have a fitted effect of over 50% in size
Method in brief: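 Enzyme (5, 30 or 60 nM final) first met test compounds for ~15 min. The AMC-tagged peptide Ac-VKTGKR-AMC followed at 30 microM. Fluorescence was then recorded at 25 min and scaled against no-enzyme and no-inhibitor wells.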

[9] = test system: Zika virus NS2B-NS3 protease (linked construct); test: 384 well plate NINDS Rhodamine confirmatory qHTS for Zika virus inhibitors (AID 1347164);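 further: fluorescence from protease cleavage of Ac-LKRR-rhodamine 110 substrate; nearly all actives have a fitted effect of over 65% in size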; further: potency means the concentration at half of the fitted maximal effect
Method in brief: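 Enzyme (final 5/30/60 nM) + cpd (DMSO), ~15 min; add Ac-LKRR-Rd 10 microM final; 25 min RT, dark; FI ex 485/em 538; normalized to no-enzyme, no-inhibitor ctrls; aprotinin intraplate ctrl.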

[10] = HPAF-II Cancer Cell Toxicity qHTS against the NCATS CANVASS Library (AID 1347346); further: nearly all actives have a fitted effect of over 55% in size
Method in brief: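 1000 HPAF-II cells/well; 4 h pre-incubation; 11-pnt compound titration; 72 h, 37 degrees C/5% CO2; CellTiter-Glo, 15 min RT; luminescence read.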

[11] = OV-KATE Cancer Cell Toxicity qHTS against the NCATS CANVASS Library (AID 1347345)
Method in brief: (§3)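 Quantitative HTS format: an 11-concentration series was applied to 1000 cells/well following a 4-hour attachment. Cultures ran 72 hours before ATP luminescence detection by CellTiter-Glo.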

[12] = UWB1.289 Cancer Cell Toxicity qHTS against the NCATS CANVASS Library (AID 1347347); further: nearly all actives have a fitted effect of over 60% in size
Method in brief: as §3

[13] = OV-SAHO Cancer Cell Toxicity qHTS against the NCATS CANVASS Library (AID 1347348); further: nearly all actives have a fitted effect of over 55% in size
Method in brief: as §3

[14] = Panc-1005 Cancer Cell Toxicity qHTS against the NCATS CANVASS Library (AID 1347349); further: nearly all actives have a fitted effect of over 60% in size
Method in brief: as §3

[15] = SW1088 Cancer Cell Toxicity qHTS against the NCATS CANVASS Library (AID 1347350); further: nearly all actives have a fitted effect of over 75% in size
Method in brief: as §3

[16] = U-118MG Cancer Cell Toxicity qHTS against the NCATS CANVASS Library (AID 1347351)
Method in brief: as §3

[17] = COV-362 Cancer Cell Toxicity qHTS against the NCATS CANVASS Library (AID 1347352)
Method in brief: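 1000 cells/well, 4 h pre-incubation 37 °C/5% CO2; 11-pnt titration; 72 h; CellTiter-Glo 15 min RT, luminescence.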

[18] = A2780 Cisplatin Sensitive Ovarian Cancer Cell Toxicity qHTS against the NCATS CANVASS Library (AID 1347353); details: A2780 ovarian cancer viability, ATPLite luminescence, 72 h; at 46.1 µM (top of the series); further: nearly all actives have a fitted effect of over 60% in size
Method in brief: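 750 cells/well, 4 h settle; 11-pt cpd titration; 72 h, 37 °C, 5% CO2; ATPLite 10 min RT; luminescence read.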

## COc1cc(CNC(=O)CCCC/C=C/C(C)C)ccc1O
[1]
  Potency: inactive
[2]
  Potency: inactive

## CN(CCCOc1ccc(Cc2ccccc2)cc1)CCC(=O)O
[1]
  Potency: inactive
[2]
  Potency: inactive

## Fc1ccc2[nH]c(CN3CCN(c4ccccn4)CC3)cc2c1
[1]
  Potency: inactive
[2]
  Potency: inactive

## O=C(Nc1ccc2c(c1)CCN(Cc1ncn[nH]1)C2)c1ccccc1-c1ccc(C(F)(F)F)cc1
[1]
  Potency: inactive
[2]
  Potency: inactive

## C[C@H](O)[C@H](O)[C@H]1CNc2nc(N)[nH]c(=O)c2N1
[1]
  Potency: inactive
[2]
  Potency: inactive

## CC1(C)[C@@H](O)CC[C@]2(C)[C@H]3C(=O)C=C4[C@@H]5C[C@@](C)(C(=O)O)CC[C@]5(C)CC[C@@]4(C)[C@]3(C)CC[C@@H]12
[1]
  Potency: 17.8 µM (active)
[2]
  Potency: 14.1 µM (active)

## CC1(C)S[C@@H]2[C@H](NC(=O)[C@H](NC(=O)N3CCN(S(C)(=O)=O)C3=O)c3ccccc3)C(=O)N2[C@H]1C(=O)O
[1]
  Potency: inactive
[2]
  Potency: inactive

## NC[C@H]1O[C@@H](n2cnc3c(N)ncnc32)[C@H](O)[C@@H]1O
[3]
  outcome: inactive

## O=C(/C=C/c1ccc(O)c(O)c1)OCCc1ccccc1
[3]
  outcome: inactive

## CN1CCN(c2cc3c(nn2)Oc2ccccc2N3C)CC1
[4]
  Potency: inactive
[5]
  outcome: inactive
[6]
  outcome: inactive
[7]
  Potency: inactive

## CNCC[C@H](Oc1ccc(C(F)(F)F)cc1)c1ccccc1
[3]
  outcome: inactive

## CN1CCc2cccc3c2C1Cc1ccc(O)c(O)c1-3 (stereo unspecified)
[3]
  outcome: inactive

## Cc1ccc(O)c(N=Nc2ccccc2)n1
[3]
  outcome: inactive

## O=C(O)CCCC[C@@H]1CCSS1
[3]
  outcome: inactive

## O=C1NC(=O)/C(=C/c2ccc(-c3ccc(F)cc3O)o2)S1
[4]
  Potency: 24.8 µM (active)
[8]
  Potency: 63.1 µM (active)
[9]
  Potency: 20 µM (active)
[6]
  outcome: inactive
[7]
  Potency: inactive

## CCCCN1CCC(n2c(=O)[nH]c3ccccc32)CC1
[3]
  outcome: inactive

## COc1ccc(Br)cc1S(=O)(=O)NC(=O)/C=C/c1ccccc1Cc1ccc2ccccc2c1
[4]
  Potency: 1.96 µM (active)
[8]
  Potency: 0.251 µM (active)
[9]
  Potency: inactive
[5]
  outcome: inactive
[6]
  outcome: inactive

## Cc1ccc(C(=O)O[C@H](C(=O)O)[C@@H](OC(=O)c2ccc(C)cc2)C(=O)O)cc1 (tested in a mixture with another compound)
[3]
  outcome: inactive

## Ic1ccc(N2CCN(Cc3c[nH]c4ncccc34)CC2)cc1
[3]
  outcome: inactive

## COc1ccccc1N1CCN(CCN(C(=O)c2ccc(I)cc2)c2ccccn2)CC1
[3]
  outcome: inactive

## CN(C)c1nc2c(Br)c(Br)c(Br)c(Br)c2[nH]1
[3]
  outcome: inactive

## NS(=O)(=O)c1ccc(-n2nc(C(F)(F)F)cc2-c2ccc(Cl)cc2)cc1
[2]
  Potency: inactive

## C=C[C@@H]1CN2CC[C@@H]1C[C@H]2[C@H](O)c1ccnc2ccc(OC)cc12
[4]
  Potency: inactive
[5]
  outcome: inactive

## COc1ccc(/C=C/c2nc(NCCCN(C)C)c3ccccc3n2)cc1
[4]
  Potency: inactive
[5]
  outcome: inactive
[6]
  outcome: inactive

## NCCNC(=O)c1ncsc1-c1cccc(F)c1
[3]
  outcome: inactive

## O=C(c1ccc(OCCCc2cnc[nH]2)cc1)C1CC1
[3]
  outcome: inactive

## O=C(c1cc(O)c(O)c([N+](=O)[O-])c1)c1ccccc1F
[4]
  Potency: 17.5 µM (active)
[8]
  Potency: 112 µM (active)
[9]
  Potency: 0.398 µM (active)
[6]
  outcome: inactive

## O=c1cc(-c2ccccc2)oc2c(O)c(O)ccc12
[2]
  Potency: 6.97 µM (active)
[10]
  outcome: inactive

## CCN(CC)c1ncnc2c1ncn2[C@@H]1O[C@H](COP(=O)(O)OP(=O)(O)C(Br)(Br)P(=O)(O)O)[C@@H](O)[C@H]1O
[3]
  outcome: inactive

## CC(C)NCC(O)COc1cccc2ccccc12 (stereo unspecified)
[3]
  outcome: inactive

## O=c1[nH]c2cc(C(F)(F)F)ccc2n1-c1cc(C(F)(F)F)ccc1O
[3]
  outcome: inactive

## Cc1cc2c(cc1Cl)N(C(=O)Nc1ccc(Oc3cccnc3C)nc1)CC2
[3]
  outcome: inactive

## C[N+]1(C)C2CC(OC(=O)[C@H](CO)c3ccccc3)CC1C1OC12 (stereo partly specified)
[3]
  outcome: inactive

## O=C(NOCC1CC1)c1cc(Br)c(F)c(F)c1Nc1ccc(I)cc1Cl
[4]
  Potency: 3.92 µM (active)
[8]
  Potency: 44.7 µM (active)
[9]
  Potency: 31.6 µM (active)

## OC[C@H]1O[C@@H](n2cnc3c(NC4CCCCC4)ncnc32)[C@H](O)[C@@H]1O
[3]
  outcome: inactive

## O=P(O)(O)C(Cl)(Cl)P(=O)(O)O
[3]
  outcome: inactive

## O=C(c1ccc(Cl)cc1)N1CCN(c2ccc([N+](=O)[O-])c3ncccc23)CC1
[3]
  outcome: inactive

## O=C(O)c1cc(O)c(O)c(O)c1
[2]
  Potency: 49.3 µM (active)
[11]
  outcome: inactive
[10]
  outcome: inactive
[12]
  outcome: inactive
[13]
  outcome: inactive
[14]
  outcome: inactive
[15]
  outcome: inactive
[16]
  outcome: inactive
[17]
  outcome: inactive
[18]
  outcome: inactive

## CN1CC(=O)N/C1=N/C(=O)Nc1cccc(Cl)c1
[3]
  outcome: inactive

## Nc1ncnc2c1ncn2[C@@H]1O[C@H](COP(=O)(O)CP(=O)(O)OP(=O)(O)O)[C@@H](O)[C@H]1O
[3]
  outcome: inactive
